The results in this text go back to PubChem BioAssay AID1347084 (National Center for Advancing Translational Sciences (NCATS), 2019).

Records with an inconclusive call do not appear. Active and inactive are the calls of the source. Calls follow the shape of the full dose curve.

A short description of this test: qHTS for Inhibitors of the Functional Ribonucleoprotein Complex (vRNP) of Lymphocytic Choriomeningitis Arenaviruses (LCMV): LCMV Confirmatory Screen - GLuc reporter signal. (In general: In qHTS, concentration-response curves come from the screen itself.)

In the case of `Cc1cccc(-c2[nH]c(C(C)(C)C)nc2-c2ccc3c(c2)OCO3)n1`, the Potency was 3.43 µM (active).

`COc1cc2c(cc1OC)CC(=O)N(CCCN(C)C[C@H]1Cc3cc(OC)c(OC)cc31)CC2`: the Potency result is “inactive”.

As to `O=C(Nc1ccccc1)Nc1ccc(-c2ccc(C(=O)[C@H]3CCC[C@H]3C(=O)O)cc2)cc1`, the Potency result is “inactive”.

With `O=C1Cc2cc(CCN3CCN(c4nsc5ccccc45)CC3)c(Cl)cc2N1`, the Potency result was “inactive”.

As for `C=C(C)C1Cc2c(ccc3c2OC2COc4cc(OC)c(OC)cc4C2C3=O)O1` (stereo unspecified), the Potency is 0.0153 µM (active).

With `CC(=O)[C@H]1CC[C@H]2[C@@H]3CCC4=CC(=O)CC[C@]4(C)[C@H]3CC[C@]12C`, the Potency was 24.3 µM (active).

Turning to `CC12C(=O)OC(=O)C1(C)C1CCC2O1` (stereo unspecified), the Potency is 9.68 µM (active).

As to `Cc1ccccc1-n1c(Cn2nc(-c3cccc(O)c3)c3c(N)ncnc32)nc2cccc(C)c2c1=O`, the Potency is 30.6 µM (active).

With `C=C1CC[C@@H]2[C@](C)(CO)[C@H](O)CC[C@@]2(C)[C@@H]1/C=C/C1=CCOC1=O`, the Potency is 21.7 µM (active).

On to `CNCCCC1c2ccccc2C=Cc2ccccc21`, for which the Potency was 30.6 µM (active).

Turning to `Oc1cc(Cl)ccc1Oc1ccc(Cl)cc1Cl`, the Potency was 22.2 µM (active).

In the case of `FC(F)(F)c1ccc(C=Cc2nc(COc3ccc(CCCCn4ccnn4)cc3)co2)cc1`, the Potency is 0.0153 µM (active).

Consider `O=C(Nc1ccccc1)c1cc([N+](=O)[O-])ccc1Cl`, for which the Potency is 24.3 µM (active).

For the compound `NC(=O)N/N=C/c1ccc([N+](=O)[O-])o1`, the Potency was 24.3 µM (active).

Consider `CC[C@@H](C(=O)O)[C@@H]1O[C@@H]([C@@H](C)[C@H](O)[C@H](C)C(=O)[C@H](CC)[C@H]2O[C@]3(C=C[C@@H](O)[C@]4(CC[C@@](C)([C@H]5CC[C@](O)(CC)[C@H](C)O5)O4)O3)[C@H](C)C[C@@H]2C)[C@@H](C)C[C@@H]1C`, for which the Potency was 0.0627 µM (active).

In the case of `N#CC(=C(\N)Sc1ccccc1N)/C(C#N)=C(/N)Sc1ccccc1N`, the Potency was 27.3 µM (active).
